# In PubChem BioAssay:
# Unmarked numbers belong to inactive results. Active and inactive are the calls of the source. Cut-off read from the data, not from the text of the source, unless noted: active = inhibition above about 28%; inactive = the rest.
# What was measured:
# [1] = target: Nuclear receptor coactivator 3 (Homo sapiens) (UniProt Q9Y6Q9); assay: SRC3 coactivator transcriptional activity inhibitors, confirmation, cell-based, luminescence, quadruplicate (AID 588792;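 active = mean inhibition over 43.08%, the solvent-only control mean plus 3 SD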;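 note: 0% = DMSO treated cells and 100% = gossypol at 36 µM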); conditions: HEK293 GAL4-SRC3 luciferase reporter, at 3.6 µM, stronger effect = higher value
# Nuclear receptor coactivator 3 (Homo sapiens), sequence (Q9Y6Q9 whole entry, looked up, the tested form may be a part): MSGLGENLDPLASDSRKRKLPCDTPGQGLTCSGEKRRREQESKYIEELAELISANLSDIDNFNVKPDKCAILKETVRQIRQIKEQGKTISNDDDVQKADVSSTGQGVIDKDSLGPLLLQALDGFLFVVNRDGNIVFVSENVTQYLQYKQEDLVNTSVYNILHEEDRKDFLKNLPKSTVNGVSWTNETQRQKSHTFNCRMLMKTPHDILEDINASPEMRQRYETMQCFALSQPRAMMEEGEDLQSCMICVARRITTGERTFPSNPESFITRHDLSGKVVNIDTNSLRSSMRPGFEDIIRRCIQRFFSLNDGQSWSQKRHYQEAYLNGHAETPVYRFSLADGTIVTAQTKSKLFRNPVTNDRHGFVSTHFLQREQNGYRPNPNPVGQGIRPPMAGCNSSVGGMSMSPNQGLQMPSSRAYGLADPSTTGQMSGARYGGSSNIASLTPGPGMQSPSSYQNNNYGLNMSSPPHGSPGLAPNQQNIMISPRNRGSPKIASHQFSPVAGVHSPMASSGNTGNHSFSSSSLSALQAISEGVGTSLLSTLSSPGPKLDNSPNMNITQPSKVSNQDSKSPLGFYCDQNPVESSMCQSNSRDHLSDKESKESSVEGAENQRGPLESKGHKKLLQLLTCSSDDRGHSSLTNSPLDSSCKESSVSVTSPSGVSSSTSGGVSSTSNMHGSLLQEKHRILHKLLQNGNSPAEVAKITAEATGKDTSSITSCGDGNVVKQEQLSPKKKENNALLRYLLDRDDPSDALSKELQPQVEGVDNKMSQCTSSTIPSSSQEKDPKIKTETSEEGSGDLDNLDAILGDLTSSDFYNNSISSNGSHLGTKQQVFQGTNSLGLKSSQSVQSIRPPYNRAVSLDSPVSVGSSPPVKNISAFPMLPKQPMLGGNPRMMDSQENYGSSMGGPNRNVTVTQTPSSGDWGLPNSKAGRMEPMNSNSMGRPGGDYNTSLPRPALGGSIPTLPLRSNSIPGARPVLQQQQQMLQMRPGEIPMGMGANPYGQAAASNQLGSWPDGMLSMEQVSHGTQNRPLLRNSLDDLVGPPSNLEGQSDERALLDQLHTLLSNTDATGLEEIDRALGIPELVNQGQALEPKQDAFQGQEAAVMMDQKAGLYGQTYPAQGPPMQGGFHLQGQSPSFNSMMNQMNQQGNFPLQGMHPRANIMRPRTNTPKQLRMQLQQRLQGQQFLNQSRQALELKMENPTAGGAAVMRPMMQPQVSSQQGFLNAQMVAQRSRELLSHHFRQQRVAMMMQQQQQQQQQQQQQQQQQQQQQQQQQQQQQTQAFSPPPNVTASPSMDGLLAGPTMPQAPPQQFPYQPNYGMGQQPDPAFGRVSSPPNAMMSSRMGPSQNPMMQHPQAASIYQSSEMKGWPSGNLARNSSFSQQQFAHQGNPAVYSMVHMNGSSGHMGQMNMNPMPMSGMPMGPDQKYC
# [2] = system: transactivating tegument protein VP16 (Human herpesvirus 1), Gal4-VP16 luciferase reporter; assay: VP16 transactivation inhibitors, counter-screen for SRC3 inhibitor project, cell-based, luminescence, high throughput (AID 588794; in the data active = inhibition above about 30%); conditions: mammalian cells, VP16-driven luciferase reporter luminescence; at 3.6 µM; stronger effect = higher value
# [3] = target: Nuclear receptor coactivator 1 (Homo sapiens) (UniProt Q15788); assay: SRC1 coactivator transcriptional activity inhibitors, confirmation, cell-based, luminescence, quadruplicate (AID 588820;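 active = mean inhibition above 46.68%, the untreated control wells mean plus 3 SD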;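 note: 0% = DMSO wells and 100% = gossypol 36 µM treated wells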); conditions: HEK293 GAL4-SRC1 luciferase reporter, at 3.6 µM, stronger effect = higher value
# Nuclear receptor coactivator 1 (Homo sapiens), sequence (Q15788 whole entry, looked up, the tested form may be a part): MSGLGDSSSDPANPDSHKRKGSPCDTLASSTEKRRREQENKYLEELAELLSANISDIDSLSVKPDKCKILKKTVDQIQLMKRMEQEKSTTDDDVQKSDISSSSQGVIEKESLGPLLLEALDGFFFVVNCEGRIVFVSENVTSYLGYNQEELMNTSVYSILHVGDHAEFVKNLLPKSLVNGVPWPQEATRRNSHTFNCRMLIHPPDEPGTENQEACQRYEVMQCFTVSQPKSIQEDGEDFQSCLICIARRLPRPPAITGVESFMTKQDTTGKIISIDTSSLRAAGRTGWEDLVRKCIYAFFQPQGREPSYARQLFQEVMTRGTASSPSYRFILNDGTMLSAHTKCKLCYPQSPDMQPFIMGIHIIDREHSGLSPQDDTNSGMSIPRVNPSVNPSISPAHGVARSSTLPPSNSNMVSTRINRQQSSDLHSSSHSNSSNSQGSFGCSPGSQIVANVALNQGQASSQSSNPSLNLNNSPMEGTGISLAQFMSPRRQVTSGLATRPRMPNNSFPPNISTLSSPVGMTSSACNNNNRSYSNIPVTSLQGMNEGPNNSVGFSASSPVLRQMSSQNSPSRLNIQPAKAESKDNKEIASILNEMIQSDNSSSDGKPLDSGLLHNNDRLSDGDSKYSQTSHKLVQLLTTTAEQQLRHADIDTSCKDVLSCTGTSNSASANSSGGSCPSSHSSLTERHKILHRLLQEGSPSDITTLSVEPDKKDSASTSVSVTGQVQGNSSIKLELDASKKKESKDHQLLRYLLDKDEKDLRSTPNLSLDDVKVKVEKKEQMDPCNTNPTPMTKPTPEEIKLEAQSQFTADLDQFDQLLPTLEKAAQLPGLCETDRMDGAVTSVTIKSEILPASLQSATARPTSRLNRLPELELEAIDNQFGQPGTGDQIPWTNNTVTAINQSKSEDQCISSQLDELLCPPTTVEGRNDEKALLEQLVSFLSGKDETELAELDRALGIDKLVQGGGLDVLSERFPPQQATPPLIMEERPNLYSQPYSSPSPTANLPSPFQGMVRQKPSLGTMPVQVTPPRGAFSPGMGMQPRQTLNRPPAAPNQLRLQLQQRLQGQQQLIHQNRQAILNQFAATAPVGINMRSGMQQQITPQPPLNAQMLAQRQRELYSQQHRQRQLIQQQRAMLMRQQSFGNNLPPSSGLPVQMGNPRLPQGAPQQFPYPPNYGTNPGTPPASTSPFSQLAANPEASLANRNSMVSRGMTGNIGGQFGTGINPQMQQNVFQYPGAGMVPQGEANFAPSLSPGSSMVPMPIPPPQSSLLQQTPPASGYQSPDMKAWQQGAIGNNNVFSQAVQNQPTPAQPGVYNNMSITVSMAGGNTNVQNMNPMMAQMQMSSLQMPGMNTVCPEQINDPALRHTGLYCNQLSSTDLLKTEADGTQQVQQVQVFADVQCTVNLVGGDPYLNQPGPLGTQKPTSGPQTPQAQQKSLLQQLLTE
# [4] = VP16 transactivation inhibitors, counter-screen for SRC1 inhibitor project, cell-based, luminescence, high throughput (AID 588824; in the data active = inhibition above about 25%); conditions: cell-based VP16 transactivation luciferase luminescence; at 3.6 µM; stronger effect = higher value
# [5] = StAR promoter reporter inhibitors, counter-screen for LRH-1 inverse agonist project, cell-based, luminescence, high throughput (AID 651611); conditions: StAR promoter luciferase reporter counterscreen, at 3.6 µM, stronger effect = higher value
# [6] = target: Nuclear receptor subfamily 5 group A member 2 (Homo sapiens) (UniProt O00482); assay: LRH-1 (NR5A2) inverse agonists, retest, confirmation, cell-based, luminescence (AID 651613; in the data active = inhibition above about 42%;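 note: HEK293T cells co-transfected with LRH-1 and StAR promoter luciferase reporter; 0% = vehicle wells and 100% = parental cells lacking receptor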); conditions: cell-based LRH-1 luciferase reporter, inverse agonism; at 3.6 µM; stronger effect = higher value
# Nuclear receptor subfamily 5 group A member 2 (Homo sapiens), sequence (O00482 whole entry, looked up): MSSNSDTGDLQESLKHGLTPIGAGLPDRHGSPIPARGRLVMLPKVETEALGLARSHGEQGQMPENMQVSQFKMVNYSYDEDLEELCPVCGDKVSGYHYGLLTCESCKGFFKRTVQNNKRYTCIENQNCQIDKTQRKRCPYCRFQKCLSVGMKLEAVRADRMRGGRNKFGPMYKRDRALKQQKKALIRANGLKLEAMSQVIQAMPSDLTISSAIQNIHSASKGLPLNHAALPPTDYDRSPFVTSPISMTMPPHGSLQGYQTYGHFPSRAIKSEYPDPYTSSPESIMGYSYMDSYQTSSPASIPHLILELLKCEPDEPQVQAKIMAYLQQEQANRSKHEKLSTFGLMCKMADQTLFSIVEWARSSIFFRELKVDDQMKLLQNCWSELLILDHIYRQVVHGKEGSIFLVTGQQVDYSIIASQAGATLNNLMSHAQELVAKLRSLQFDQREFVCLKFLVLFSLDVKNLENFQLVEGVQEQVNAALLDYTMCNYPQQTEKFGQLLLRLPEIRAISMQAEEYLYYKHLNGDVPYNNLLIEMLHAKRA
# [7] = target: Steroidogenic factor 1 (Homo sapiens) (UniProt Q13285); assay: SF1 (NR5A1) inverse agonists, counter-screen for LRH-1 inverse agonist project, cell-based, luminescence, high throughput (AID 651614; in the data active = inhibition above about 44%;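 note: cells cotransfected with StAR promoter reporter and SF1 expression vector; 0% = vehicle on cells with receptor and 100% = vehicle on cells lacking receptor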); conditions: cell-based SF1 luciferase reporter, at 3.6 µM, stronger effect = higher value
# Steroidogenic factor 1 (Homo sapiens), sequence (Q13285 whole entry, looked up, the tested form may be a part): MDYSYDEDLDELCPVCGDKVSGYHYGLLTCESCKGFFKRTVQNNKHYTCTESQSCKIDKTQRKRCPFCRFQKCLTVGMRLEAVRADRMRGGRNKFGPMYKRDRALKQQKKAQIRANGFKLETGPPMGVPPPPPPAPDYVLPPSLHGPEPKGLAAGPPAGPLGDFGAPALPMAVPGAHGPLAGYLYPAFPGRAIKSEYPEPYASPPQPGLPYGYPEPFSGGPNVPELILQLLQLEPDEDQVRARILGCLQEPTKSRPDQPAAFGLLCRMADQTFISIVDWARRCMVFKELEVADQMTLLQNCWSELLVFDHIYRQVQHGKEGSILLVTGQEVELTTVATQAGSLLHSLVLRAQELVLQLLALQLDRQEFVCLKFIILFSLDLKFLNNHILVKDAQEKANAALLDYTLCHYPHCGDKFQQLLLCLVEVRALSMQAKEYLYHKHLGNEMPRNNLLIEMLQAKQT
# [8] = VP16 transactivation reporter inhibitors, counter-screen for LRH-1 inverse agonist project, cell-based, luminescence, high throughput (AID 651615; in the data active = inhibition above about 33%); conditions: Gal4-VP16 luciferase reporter cells, at 3.6 µM, stronger effect = higher value
Structure (SMILES),inhibition [1],inhibition [2],inhibition [3],inhibition [4],inhibition [5],inhibition [6],inhibition [7],inhibition [8]
CC[n+]1c(C=C2C=C(C)OC(C)=C2)sc2ccccc21,42.2%,67.2% (active),40.9%,71.5% (active),70.3% (active),108% (active),85% (active),92.9% (active)
O=C(/C=C/c1ccc(O)cc1)c1ccc(NC2=C(N3CCCCC3)C(=O)c3ccccc3C2=O)cc1,33.2%,26.1%,22.5%,36.1% (active),-1.86%,76.3% (active),17.3%,67.4% (active)
Cc1ccnc2c1ccc1c(C)ccnc12,86.2% (active),54.3% (active),73.3% (active),61.9% (active),88.8% (active),108% (active),87% (active),65.1% (active)
CC1(C)CC(N2CCN(Cc3ccccc3)CC2)=CC(=[N+]2CCCCC2)C1,30.2%,50.7% (active),-6.45%,40.7% (active),59.8% (active),88.3% (active),86.3% (active),74% (active)
O=C(/C=C/c1cccs1)NC(=S)NNC(=O)c1ccccc1O,76% (active),77.6% (active),57% (active),78.7% (active),76.8% (active),106% (active),91.8% (active),86% (active)
CC(=NNC(=S)Nc1ccc(C)cc1)c1ccccn1,59% (active),69.9% (active),46.8% (active),66% (active),66.1% (active),68.7% (active),85.4% (active),52.6% (active)
OC[C@H]1O[C@@H](n2cnc3c(NCc4ccco4)ncnc32)[C@H](O)[C@@H]1O,58% (active),44.6% (active),42.5%,51.8% (active),55.1% (active),52.9% (active),51.4% (active),61.4% (active)
Cc1cc(/C=c2/sc3nc4ccccc4n3c2=O)c(C)n1-c1ccccn1,89.7% (active),87.8% (active),82.9% (active),81.6% (active),86.4% (active),84.2% (active),87.4% (active),78.8% (active)
Cc1onc(-c2ccccc2)c1C(=O)NC(=S)NNC(=O)c1ccc(O)cc1O,55.7% (active),75.7% (active),69.8% (active),80.5% (active),62.8% (active),95.8% (active),85.6% (active),83.5% (active)
CCN(CC)CCn1c2ccccc2c2cnc(N)c(C#N)c21,5.22%,35.2% (active),30.1%,50.6% (active),35.7% (active),65.8% (active),57.4% (active),74.8% (active)
CC1CCc2nc(NC(=O)CSc3nc4ccccc4o3)sc2C1 (stereo not drawn),14.2%,15.8%,-11.1%,-33.6%,5.74%,-27.5%,7.34%,-33.5%
CC(NC(=O)Nc1nnc(C(F)(F)F)s1)(C(F)(F)F)C(F)(F)F,52.9% (active),72% (active),37.6%,79.1% (active),74.9% (active),99.7% (active),89.4% (active),93% (active)
O=C(NCc1ccccc1)c1cccc(NC(=O)c2ccco2)c1,18.4%,50.7% (active),26.9%,48.9% (active),35.5% (active),51.6% (active),51.1% (active),68.5% (active)
CCC(C)n1ncn(-c2ccc(N3CCN(c4ccc(O)cc4)CC3)cc2)c1=O (stereo not drawn),32.4%,51.9% (active),20.6%,54.8% (active),63.1% (active),76.7% (active),70.8% (active),73.1% (active)
CN(C)CC1CCC/C(=C\c2ccc(OC(=O)c3ccc(Cl)cc3)cc2)C1=O (stereo not drawn),50.4% (active),60.2% (active),29.9%,58.1% (active),70.8% (active),89.9% (active),76.4% (active),69.3% (active)
CCCCCCCCCCn1ccc(=N)cc1,70.1% (active),81.1% (active),51.3% (active),80.4% (active),69.4% (active),102% (active),90.2% (active),83.7% (active)
O=c1c2ccccc2sc2ccc(C#CC3(O)CCCCC3)cc12,87.4% (active),84.4% (active),76.2% (active),75% (active),84.3% (active),56% (active),76.5% (active),71.2% (active)
O=C(Nc1ccc2c(c1)OCCO2)C(c1cc2ccccc2o1)N1CCN(c2ccc(C(F)(F)F)cn2)CC1 (stereo not drawn),19.5%,6.65%,-13.5%,-14.1%,-29.7%,-44.4%,-28%,-10.8%

Structure (SMILES),inhibition [1],inhibition [2],inhibition [3],inhibition [4],inhibition [5],inhibition [6],inhibition [7],inhibition [8]
Cc1ccc2ccc3ccc(C)nc3c2n1,42.1%,70.6% (active),44.8%,68.2% (active),77.2% (active),85.8% (active),87.4% (active),68.9% (active)
CC1CN(S(=O)(=O)c2ccc(C(=O)NCCCn3ccnc3)cc2)CC(C)O1 (stereo not drawn),87.8% (active),47.5% (active),67.9% (active),30.4% (active),87.1% (active),99.2% (active),95.5% (active),81.1% (active)
Cn1cc(/C=C/c2cc[n+](C)cc2)c2cc(Cl)ccc21,21.6%,43.1% (active),21.5%,38.8% (active),47.9% (active),81.2% (active),78.8% (active),73.9% (active)
COc1ccc(C2=Nn3c([n+](C)c4ccccc43)SC2)cc1,45.3% (active),68.3% (active),21.8%,66.5% (active),59.1% (active),95.7% (active),86.5% (active),78.7% (active)
c1ccc2cc3c(NCCN4CCOCC4)ccnc3cc2c1,22.8%,44.7% (active),38.6%,45.4% (active),35.6% (active),83.1% (active),55.6% (active),55.8% (active)
COCCn1c(C)cc(C(=O)COC(=O)c2ccccc2Br)c1C,71.7% (active),57% (active),46.2%,36.7% (active),57.1% (active),-4.05%,50.9% (active),16.6%
O=C(Nc1nc(-c2ccccc2)cs1)c1ccccc1NS(=O)(=O)c1ccc(F)cc1,40.7%,65.5% (active),45%,60.5% (active),66.6% (active),101% (active),87.5% (active),79.3% (active)
CCCCC(=O)NC(c1ccc(Cl)cc1)c1ccc2cccnc2c1O (stereo not drawn),66.9% (active),62.4% (active),51.3% (active),62.2% (active),67.9% (active),87.8% (active),86.1% (active),69.1% (active)
Nc1ccc(S(=O)(=O)NNC(=O)C(=O)NNc2ccccc2)cc1,12.2%,8.16%,-15.5%,18.5%,5.29%,18.9%,17.6%,39.2% (active)
O=NN(CC(=O)NNc1ccccc1)CC(=O)NNc1ccccc1,22.6%,29.9% (active),9.03%,27.5% (active),37.4% (active),58.7% (active),53.1% (active),67.5% (active)
Cc1cccc2cc(-c3ccccc3)c(-c3ccccc3)c[n+]12,4.1%,37% (active),5.14%,40.4% (active),18.2%,106% (active),63.2% (active),81.7% (active)
COc1ccc(C)cc1NC(=O)c1nnn(Cc2cccc(C(F)(F)F)c2)c1N,10.7%,41.8% (active),27.5%,53.3% (active),39.6% (active),56.2% (active),57.3% (active),60.3% (active)
COc1ccccc1-n1cc([C@@H]2C[C@H]3CN(c4ccccc4)C(=O)[C@]34CCCN24)cn1,53.1% (active),38% (active),26.6%,47.4% (active),36.2% (active),57.8% (active),19.5%,69.6% (active)
CN(C)CCNc1ccc(CO)c2oc3ccc(O)cc3c(=O)c12,4.57%,31% (active),33%,33.1% (active),47.7% (active),53.7% (active),53.1% (active),48.4% (active)
Cc1ccc(NCCN(C)C)c2c(=O)c3cc(O)ccc3sc12,40.4%,41.6% (active),46.6%,29.6% (active),41.3% (active),67.3% (active),54.6% (active),55.7% (active)
CCCCC[n+]1cccc2c3ccccc3ccc21,39.9%,59% (active),30.7%,59% (active),51.5% (active),90% (active),81.5% (active),77% (active)
Cc1cc(/C=C2\Sc3ccccc3N2C)cc(C)[n+]1CC1CCCO1 (stereo not drawn),37.1%,77.1% (active),34%,75.3% (active),77.8% (active),99.3% (active),90.5% (active),89% (active)
COc1ccc(CCNc2ncnc3c2oc2ccccc23)cc1OC,15.8%,34.9% (active),2.85%,32.5% (active),34.5% (active),51.8% (active),58.1% (active),55.6% (active)
